Screening data (PubChem)
HIV RNase H inh-1: blocks HIV-1 RNase H cleavage of RNA/DNA duplex; P04585; actives 1.9% (n = 65,000); RT-RNase H RNA/DNA duplex cleavage, fluorescence; AID 565; inhibition, % at 10 µM; in the data active = inhibition above about 50%
RmlCD inh mix: mixture blocks RmlC and RmlD coupled enzyme activity; inhibition, % at 5.5 µM; RmlC/RmlD coupled enzyme inhibition, 384-well mixture HTS; actives 0.39% (n = 110,000); in the data active = inhibition above about 30%, passing the limit was not always enough; inconclusive = no clear call, values can overlap the other calls
HIV RNase H inh-2: confirmation of HIV-1 reverse transcriptase RNase H inhibitors; Recombinant RT RNase H, fluorescent RNA/DNA duplex cleavage; shares compounds with HIV RNase H inh-1; actives 39% (n = 1,000); AID 651; inhibition, % at 10 µM; in the data active = inhibition above about 48%; inconclusive = no clear call, values can overlap the other calls
An asterisk follows results filed as active; ? = inconclusive; nt = no result given. This is one part of a sample in which hits are shown more often than they occur.

SMILES	HIV RNase H inh-1	RmlCD inh mix	HIV RNase H inh-2
COc1ccc(OC)c(NS(=O)(=O)Cc2ccccc2)c1	77*	nt	?
Cc1nc(-c2ccccc2)sc1-c1nc(-c2cccs2)ncc1S(=O)(=O)c1ccccc1	nt	-31	nt
COC(=O)C1=C(C)N(CCCCCC(=O)O)C(=O)NC1c1ccccc1 (stereo unspecified)	nt	4	nt
COc1ccc(C2=CC(=O)CCC2)cc1	nt	10	nt
Cc1c(/C(O)=C2/C(=O)C(=O)N(CCCN3CCOCC3)C2c2ccncc2)cnn1-c1ccccc1 (stereo unspecified)	0	nt	nt
O=C1NC(c2cccs2)Nc2sc3c(c21)CCCC3 (stereo unspecified)	94*	15	34
c1coc(-c2nc(-c3ccco3)c(-c3ccco3)nc2-c2ccco2)c1	86*	-47	-1
CC(C)(C)C1=Nn2c(nnc2-c2n[nH]c3c2CCC3)SC1	53*	-11	35
CC1SC(c2cccc(Cl)c2)NC1=O (stereo unspecified)	60*	-2	14
CCc1ccc(C2C(C#N)=C(N)SC(N)=C2C#N)s1	11	-47	nt
Cc1ccc(C2C=C(c3ccccc3)Nc3ncnn32)cc1 (stereo unspecified)	nt	10	nt
COCCN1CSC(=S)N(Cc2ccco2)C1	63*	4	-8
CCOC(=O)c1ccc(COC(=O)c2ccc(-c3nnc(-c4ccccc4)o3)cc2)o1	10	-180	nt
c1ccc(Cc2nnc3sc(-c4ccncc4)nn23)cc1	93*	6	66*
Cc1cc(/C=C2\SC(=Nc3ccccc3)NC2=O)c(C)n1-c1ccc(S(N)(=O)=O)cc1	nt	6	nt
Cc1cccc(-c2nsc(SCC(=O)N3CCCC3)n2)c1	79*	3	34
CCCC/C(O)=N\S(=O)(=O)c1ccc(N=NN(C)C)cc1	nt	9	nt
N#CC1=C(N)SC(N)=C(C#N)C1C1CC=CCC1 (stereo unspecified)	2	6	nt
OCC[C@@H]1C[C@@H](O)[C@H](O)[C@]2(CCCCO2)O1	nt	-9	nt
O=C(c1ccc2c(=O)n(C3CCCC3)c(=S)[nH]c2c1)N1CCc2ccccc21	nt	4	nt
NC(=O)c1oc2ccccc2c1NC(=O)c1nc2ccccc2s1	5	-5	nt
Cc1ccc(C(=O)Nc2onc(C)c2C#N)cc1	nt	10	nt
Cc1cccc(C)c1NC(=O)CSc1nnc(-c2ccco2)c(-c2ccco2)n1	nt	0	nt
O=C(CSc1nc2sc3c(c2c(=O)n1-c1ccccc1)CCCC3)NCc1ccco1	62*	nt	53*
CCCc1cc(C(N)=O)c(NC(=O)C2CCCO2)s1 (stereo unspecified)	76*	9	64*
SMILES	HIV RNase H inh-1	RmlCD inh mix	HIV RNase H inh-2
CC(C)c1ccc(C2CC(=O)N3CN(C)CSC3=C2C#N)cc1 (stereo unspecified)	73*	-2	65*
Cn1c(C(=O)NCCCN2CCCC2=O)cc2c(=O)n3ccccc3nc21	-14	nt	nt
CCC(C)(C)n1nnnc1C(c1ccc(O)c(OC)c1)N1CCN(c2nc3ccccc3s2)CC1 (stereo unspecified)	56*	2	42
COC(=O)CSc1ncnc2c1sc1nc(N3CCOCC3)c3c(c12)CCCC3	nt	-18	nt
O=C(c1ccc2c(c1)OCO2)N(Cc1ccco1)C1(C(=O)NC2CCCCC2)CCCCC1	nt	2	nt
O=S(=O)(Nc1ccc2nc(-c3ccc(Br)o3)[nH]c2c1)c1ccccc1	45	17	nt
C=CCSc1nc2c(c(=O)[nH]c(=O)n2C)n1Cc1ccc(C)cc1	84*	nt	31
Cc1[nH]n(-c2ccccc2)c(=O)c1C1(C(F)(F)F)C(=O)N(c2ccc(F)cc2)C2=C1C(=O)CC(C)(C)C2 (stereo unspecified)	nt	3	nt
CC(C)c1nc2sc3c(SCC(=O)NCc4ccco4)ncnc3c2c2c1CCC2	71*	10	35*
COc1ccc(C(=O)CSc2nn3c(=O)c(C(C)(C)C)nnc3s2)cc1	-5	-6	nt
CCCC(=O)Nc1ccc(N2CCN(CC)CC2)c(Cl)c1	81*	6	7
COc1cccc(-n2c(SCC(N)=O)nc3c([nH]c4ccccc43)c2=O)c1	6	nt	nt
COc1ccccc1Oc1c(C)oc2c(CN3CCN(C)CC3)c(O)ccc2c1=O	-8	nt	nt
COc1cc(C[C@@H](CO)[C@H](CO)Cc2ccc(O)c(OC)c2)ccc1O	nt	-13	nt
Cc1c(N(C)C)nc2ccccc2c1N	3	12	nt
Cc1nc(-c2cccc(S(=O)(=O)N3CCOCC3)c2)cs1	78*	10	58*
CCOC(=O)N1CCC(N2C(=O)c3ccccc3C2Nc2ccc3c(c2)OCCO3)CC1 (stereo unspecified)	6	-11	nt
CC(=O)N1[C@H](C)C=C[C@]1(Cc1ccccc1)C(=O)NCCN1CCOCC1	nt	4	nt
O=C(NCc1ccc2c(c1)OCO2)c1ccc(N2C(=O)C3CCCCC3C2=O)cc1 (stereo unspecified)	nt	-8	nt
O=C1CC(Sc2ncccn2)C(=O)N1c1ccccc1C(F)(F)F (stereo unspecified)	70*	-8	0
Cc1cccc(NC(=O)CNc2cc(C)ccc2C)c1	2	21	nt
N#CCC(CNc1ncc(C(F)(F)F)cc1Cl)OC(=O)c1ccc(Cl)cc1Cl (stereo unspecified)	nt	7	nt
COC(=O)c1[nH]c2ccc(C)cc2c1NC(=O)CN1CCCCC1C (stereo unspecified)	7	nt	nt
CCO[C@H]1OC(C(=O)O)=C[C@@H](c2ccccc2)[C@@H]1CCCO	nt	-11	nt
C/C(Cl)=C/CSc1nc2c(c(=O)[nH]c(=O)n2C)n1C(C)C	-21	-7	nt
SMILES	HIV RNase H inh-1	RmlCD inh mix	HIV RNase H inh-2
Cc1nc(SCC(=O)c2ccccc2)n[nH]1	59*	-3	17
O=c1[nH]ccc2c(O)cccc12	nt	12	nt
CCOC(=O)N1CC=C2C(C#N)=C(N)C(C#N)(C#N)[C@H](c3ccc(OC(C)C)c(OCC)c3)[C@H]2C1	89*	9	76*
CCOC(=O)C1(C)NC(c2ccc(OC)cc2OC)C2C(=O)N(c3cccc(OC)c3)C(=O)C21 (stereo unspecified)	-4	11	nt
CC(=O)Nc1nnc(S(N)(=O)=O)s1	-7	-16	nt
Cn1ccnc1P(=S)(c1nccn1C)N1CCOCC1	87*	7	62*
CNC(=O)c1ccc(-c2ccc(F)cc2)s1	nt	8	nt
CN=C(Nc1cc(Cl)ccc1Cl)SC1CC(=O)N(c2ccc(C(=O)OC)cc2)C1=O (stereo unspecified)	nt	4	nt
N#Cc1c(-c2ccncc2)c2c([nH]c1=S)CCCC2	nt	8	nt
Cc1sc(NC(=O)C2CCCO2)c(C(N)=O)c1C (stereo unspecified)	nt	-9	nt
CCOC(=O)c1[nH]c2ccc(OC)cc2c1NC(=O)CN1CCC2(CC1)OCCO2	74*	34	33
CCOC(=O)N1CC=C2C(C#N)=C(N)C(C#N)(C#N)[C@H](c3ccccc3OCC)[C@H]2C1	29	11	nt
O=C(Nc1cccc(Cl)c1)ON=C1c2ccccc2-c2ccccc21	nt	-3	nt
CCOC(=O)c1sc(NC(=O)CSc2nc3c(cc2C#N)CCCCCC3)c(C#N)c1C	73*	16	?
Cc1ccc2[nH]c(=O)c(CN(CCc3ccccc3)C(c3nnnn3Cc3ccco3)C(C)C)cc2c1 (stereo unspecified)	20	nt	nt
Cc1ccc2nc3c(cc(C#N)c(=O)n3CCN3CCOCC3)c(=O)n2c1	-1	nt	nt
